Data: PubChem BioAssay (NCATS)
Where “and” joins values, the source holds several entries; their conditions need not be identical. Identical values can stand only once. Records with an inconclusive call do not appear. Calls of active or inactive are those of the source. Unless noted, the call rests on the fitted dose curve; in most records, active means well fitted curve in the direction sought with a large enough effect; inconclusive means small, poorly fitted or top-dose-only effect, or another doubt; inactive means no such curve, though single readings can be large; an effect the other way counts as inactive or inconclusive.

Experiments:
Hek293T = experiment: Primary qHTS to identify gynecologic anti-cancer compounds using libraries of approved drugs and bioactive compounds (AID 1345084); conditions: Gynecologic cancer cell panel viability, ATPlite luminescence, 48 h, control line for the selectivity index; series mostly up to 57.5 µM; further: on the % scale 0 is the no-effect control and ±100 the full control effect; nearly all actives have a fitted effect of over 55% in size
Summary of the method: (§1)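 Cells, 1,000 per well, plated 16 h, then exposed 48 h at 37 C to compounds. Viability by ATPlite luminescence after 15 min at room temperature.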

JEG-3 = experiment: as above; conditions: Gynecologic cancer cell panel viability, ATPlite luminescence, 48 h; series mostly up to 57.5 µM
Summary of the method: as §1

OV90 = experiment: as above; conditions: Gynecologic cancer cell panel viability, ATPlite luminescence, 48 h; series mostly up to 57.5 µM
Summary of the method: as §1

PA-1 = experiment: as above; conditions: Gynecologic cancer cell panel viability, ATPlite luminescence, 48 h; series mostly up to 57.5 µM
Summary of the method: as §1

SKOV3 = experiment: as above; conditions: Gynecologic cancer cell panel viability, ATPlite luminescence, 48 h; series mostly up to 57.5 µM
Summary of the method: as §1

Tov-21-G = experiment: as above; conditions: Gynecologic cancer cell panel viability, ATPlite luminescence, 48 h; series mostly up to 57.5 µM
Summary of the method: as §1

Tov112D = experiment: as above; conditions: Gynecologic cancer cell panel viability, ATPlite luminescence, 48 h; series mostly up to 57.5 µM
Summary of the method: as §1

[1] = Drug repurposing screens with cells derived from glioblastoma tumor samples (AID 1345199); conditions: GBM patient neurospheres viability, ATP luminescence, 48 h; further: nearly all actives have a fitted effect of over 40% in size; further: potency means the concentration at half of the fitted maximal effect; on activity, negative = cell killing: on the % scale 0 is the no-effect control and ±100 the full control effect
Summary of the method: (§2)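 Primary testing used CD133+ neurospheres from four GBM patients, seven concentrations, 48 h exposure and ATP-based viability; confirmation added three slower-growing patient lines.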

astro = experiment: as above; conditions: viability, ATP luminescence, 48 h; series mostly up to 45.9 µM
Summary of the method: as §2

[2] = target: Nuclear receptor subfamily 1 group I member 2 (Rattus norvegicus) (UniProt Q9R1A7); experiment: qHTS assay for small molecule activators of the rat pregnane X receptor (rPXR) signaling pathway (AID 651751; call rule not given here; further: 0% is about no effect); conditions: rPXR reporter cells, luciferase (One-Glo), 24 h
[3] = qHTS assay for small molecule activators of the human pregnane X receptor (PXR) signaling pathway (AID 720659; call rule not given here; further: 0% is about no effect)
[4] = at 45.9 µM (top of the series), tumour line B
[5] = at 45.9 µM (top of the series), tumour line D
[6] = at 46 µM (top of the series), tumour line A
[7] = at 46.1 µM (top of the series), tumour line C

Sequence of Nuclear receptor subfamily 1 group I member 2 (Rattus norvegicus) (Q9R1A7 whole entry, looked up): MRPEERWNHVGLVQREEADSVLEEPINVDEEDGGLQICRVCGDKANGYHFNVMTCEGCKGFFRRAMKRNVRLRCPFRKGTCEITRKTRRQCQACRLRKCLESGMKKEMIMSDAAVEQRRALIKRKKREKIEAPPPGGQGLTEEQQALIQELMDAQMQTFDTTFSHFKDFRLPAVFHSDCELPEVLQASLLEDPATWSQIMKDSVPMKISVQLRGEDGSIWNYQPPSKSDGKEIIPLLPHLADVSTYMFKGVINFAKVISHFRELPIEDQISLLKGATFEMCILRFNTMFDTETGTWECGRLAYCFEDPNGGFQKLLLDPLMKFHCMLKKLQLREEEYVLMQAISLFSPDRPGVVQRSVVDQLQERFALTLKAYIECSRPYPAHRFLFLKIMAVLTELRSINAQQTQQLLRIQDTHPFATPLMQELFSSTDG

CCC(C)(CN(C)C)OC(=O)c1ccccc1 (stereo not drawn)
inactive: outcome (Hek293T) | outcome (JEG-3) | Potency (OV90) | outcome (PA-1) | outcome (SKOV3) | outcome (Tov-21-G) | outcome (Tov112D) | activity, negative = cell killing ([1]; at 20 µM (top of the series), tumour line C) -12.8% | activity, negative = cell killing ([1]; at 21.2 µM (top of the series), tumour line B) -2.39% | activity, negative = cell killing ([1]; at 21.2 µM (top of the series), tumour line D) -5.13% | outcome (astro)

COc1ccc(C(=O)NCc2ccc(OCCN(C)C)cc2)cc1OC
inactive: outcome (Hek293T) | outcome (JEG-3) | Potency (OV90) | outcome (PA-1) | outcome (SKOV3) | outcome (Tov-21-G) | outcome (Tov112D) | activity, negative = cell killing [1, 4] -21.3% | activity, negative = cell killing [1, 5] -4.36% | outcome (astro)

CC(C)NC[C@@H](O)COc1ccc(CC(N)=O)cc1
inactive: outcome (Hek293T) | outcome (JEG-3) | Potency (OV90) | outcome (PA-1) | outcome (Tov-21-G) | outcome (Tov112D) | activity, negative = cell killing [1, 4] -18.7% | activity, negative = cell killing [1, 5] 5.31% | activity, negative = cell killing [1, 6] 1.1% | activity, negative = cell killing [1, 7] -9.77%

O=C(O)Cc1ccc(CCNS(=O)(=O)c2ccc(Cl)cc2)cc1
inactive: outcome (Hek293T) | outcome (JEG-3) | Potency (OV90) | outcome (PA-1) | outcome (SKOV3) | outcome (Tov-21-G) | outcome (Tov112D) | activity, negative = cell killing [1, 4] -9.63% | activity, negative = cell killing [1, 5] -6.01% | outcome (astro)

COc1ccc(O)cc1
inactive: outcome (Hek293T) | outcome (JEG-3) | Potency (OV90) | outcome (PA-1) | outcome (SKOV3) | outcome (Tov-21-G) | outcome (Tov112D) | activity, negative = cell killing [1, 4] -15% | activity, negative = cell killing [1, 5] -17.8% | activity, negative = cell killing [1, 7] -24.9% | outcome (astro) | max response [2] -3% | outcome [3]

NC(=O)c1ccc([N+](=O)[O-])cc1Cl
inactive: outcome (Hek293T) | outcome (JEG-3) | Potency (OV90) | outcome (PA-1) | outcome (SKOV3) | outcome (Tov-21-G) | outcome (Tov112D) | activity, negative = cell killing [1, 4] -9.49% | activity, negative = cell killing [1, 5] -5.61% | activity, negative = cell killing [1, 7] -36.6% | outcome (astro)

C=CCN1C[C@H](C(=O)N(CCCN(C)C)C(=O)NCC)C[C@@H]2c3cccc4[nH]cc(c34)C[C@H]21
inactive: outcome (Hek293T) | outcome (JEG-3) | Potency (OV90) | outcome (PA-1) | outcome (SKOV3) | outcome (Tov-21-G) | outcome (Tov112D) | activity, negative = cell killing [1, 4] -13.1% | outcome (astro)

O=C(O)CCCCC1CCSS1 (stereo not drawn)
inactive: outcome (Hek293T) | outcome (JEG-3) | Potency (OV90) | outcome (PA-1) | outcome (SKOV3) | outcome (Tov-21-G) | outcome (Tov112D) | activity, negative = cell killing [1, 4] -9.35% | activity, negative = cell killing [1, 5] -12.2% | activity, negative = cell killing [1, 7] -7.1% | outcome (astro) | max response [2] -15% and -8.97% | outcome [3]

CCOc1ccccc1O[C@H](c1ccccc1)[C@H]1CNCCO1
inactive: outcome (Hek293T) | outcome (JEG-3) | Potency (OV90) | outcome (PA-1) | outcome (Tov-21-G) | outcome (Tov112D) | activity, negative = cell killing [1, 4] -15.3% | activity, negative = cell killing [1, 7] 11.5%
active: Potency ([1]; tumour line A) 12.6 µM

Cc1ccc2c(c1)c1c3n2CCNC3CCC1 (stereo not drawn)
inactive: outcome (Hek293T) | outcome (JEG-3) | Potency (OV90) | outcome (PA-1) | outcome (Tov-21-G) | outcome (Tov112D)

O=C(O)Cn1c(C(=O)Nc2nc(-c3ccccc3Cl)cs2)cc2ccccc21
inactive: outcome (Hek293T) | outcome (JEG-3) | Potency (OV90) | outcome (PA-1) | outcome (Tov-21-G) | outcome (Tov112D) | activity, negative = cell killing [1, 4] -16.8% | activity, negative = cell killing [1, 5] -18.1% | activity, negative = cell killing [1, 6] -41.5%

CCCOC(=O)c1ccc(N)cc1
active: Potency ([1]; tumour line C) 25.9 µM
inactive: outcome (Hek293T) | outcome (JEG-3) | Potency (OV90) | outcome (PA-1) | outcome (SKOV3) | outcome (Tov-21-G) | outcome (Tov112D) | activity, negative = cell killing [1, 5] -16.4% | outcome (astro)

CC[N+](CC)(CC(=O)Nc1c(C)cccc1C)Cc1ccccc1
inactive: outcome (Hek293T) | outcome (JEG-3) | Potency (OV90) | outcome (PA-1) | outcome (SKOV3) | outcome (Tov-21-G) | outcome (Tov112D) | activity, negative = cell killing [1, 4] -20.4% | activity, negative = cell killing [1, 5] -18.5% | activity, negative = cell killing [1, 7] -28% | outcome (astro) | max response [2] 0.531% | outcome [3]

O=C(CCBr)N1CCN(C(=O)CCBr)CC1
inactive: outcome (Hek293T) | outcome (JEG-3) | Potency (OV90) | outcome (PA-1) | outcome (Tov-21-G) | outcome (Tov112D) | activity, negative = cell killing [1, 4] -9.14% | activity, negative = cell killing [1, 5] -7.7% | activity, negative = cell killing [1, 7] -5.97%

COC(=O)c1ccc(O)cc1
inactive: outcome (Hek293T) | outcome (JEG-3) | Potency (OV90) | outcome (PA-1) | outcome (SKOV3) | outcome (Tov-21-G) | outcome (Tov112D) | activity, negative = cell killing [1, 4] -4.62% | activity, negative = cell killing [1, 5] -7.84% | activity, negative = cell killing [1, 7] -1.97% | outcome (astro) | max response [2] -3.01% | outcome [3]

Cc1cc(C)nc(NS(=O)(=O)c2ccc(N)cc2)n1
inactive: outcome (Hek293T) | outcome (JEG-3) | Potency (OV90) | outcome (PA-1) | outcome (SKOV3) | outcome (Tov-21-G) | outcome (Tov112D) | activity, negative = cell killing [1, 4] -8.37% | activity, negative = cell killing [1, 6] -19.9% | activity, negative = cell killing [1, 7] -16.8% | outcome (astro) | max response [2] 4.51% and 0.319%

OCc1ccc(Cl)cc1Cl
inactive: outcome (Hek293T) | outcome (JEG-3) | Potency (OV90) | outcome (PA-1) | outcome (Tov-21-G) | outcome (Tov112D) | activity, negative = cell killing [1, 4] -6.96% | activity, negative = cell killing [1, 5] -3.9% | activity, negative = cell killing [1, 6] -3.28% | activity, negative = cell killing [1, 7] 6.97% | outcome (astro)

CC1CCc2cc(F)cc3c(=O)c(C(=O)O)cn1c23 (stereo not drawn)
inactive: outcome (Hek293T) | outcome (JEG-3) | Potency (OV90) | outcome (PA-1) | outcome (Tov-21-G) | outcome (Tov112D) | activity, negative = cell killing [1, 4] -0.458% | activity, negative = cell killing [1, 5] -19% | activity, negative = cell killing [1, 6] -20.5% | activity, negative = cell killing [1, 7] -25.6% | outcome (astro)

COC(=O)c1ccccc1C(=O)c1ccc(OCCN2CCCCC2)cc1
active: Potency ([1]; tumour line A) 7.08 µM | Potency ([1]; tumour line C) 20.6 µM | Potency ([1]; tumour line D) 12.6 µM
inactive: outcome (Hek293T) | outcome (PA-1) | outcome (Tov-21-G) | outcome (Tov112D) | activity, negative = cell killing [1, 4] -26.9%
